High-throughput results from PubChem BioAssay.
EWS-Fli block = EWS/Fli transcriptional activity inhibition | A673 NR0B1-luciferase reporter, viability-normalised | inhibition, % at 12.6 µM | 350,000 compounds, 0.67% hits | AID 651661;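 active means mean inhibition of at least 50% after viability correction, with every replicate also passing that limit; inconclusive means mean reaches 50% but only one of two replicates passes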;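 further: firefly luciferase signal divided by Alamar Blue viability fluorescence both relative to DMSO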
LMP1 NFkB inh = inhibitors of Epstein-Barr LMP1-induced NF-kappaB reporter. inhibition, % at 12.5 µM. LMP1-induced NF-kappaB luciferase reporter cells, luminescence. 350,000 compounds, 0.69% hits; in the data active means inhibition above about 41%; inconclusive means no clear call, values can overlap the other calls
TROY NFkB inh = TROY signaling inhibition; AID 1347056; 360,000 compounds, 0.98% hits; inhibition, % at 10 µM; Q293 LMP1-TROYcd NF-kB luciferase reporter, 4 h;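 active means compounds whose plate-normalised and pattern-corrected inhibition of the luciferase reporter signal at the single screening dose is 50% or more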
TWEAK-Fn14 inh = TWEAK-Fn14 signaling inhibition; TWEAK-stimulated Fn14 reporter cells, luciferase luminescence, 8 h; inhibition, % at 10 µM; 360,000 compounds, 2% hits; AID 1159606; in the data active means inhibition above about 50%
PAX8 inh HTS = PAX8 transcriptional activity inhibition | RMG-I TPO-luciferase reporter, SteadyGlo, 24 h | inhibition, % at 12.6 µM | 360,000 compounds, 1.2% hits | AID 652154;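 active means mean replicate inhibition at least 60% with every replicate also reaching 60%; inconclusive means only one of the two criteria is met; inactive means mean below 60% and not all replicates reaching 60%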;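 further: luciferase light reporting Pax8 driven TPO promoter activity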
LGR2 antag = Drosophila LGR2 receptor signaling inhibition; HEK293 LGR2, CRE-luciferase, bursicon-stimulated, 4 h; inhibition, % at 9.99 µM; 380,000 compounds, 0.35% hits; AID 720647;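 active means drop in luminescence signal, shown as inhibition above about 50% in the replicate tests, limit read from the data, passing the limit was not always enough; inconclusive means probably only some replicates passing the limit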;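 further: agonist challenge used bursicon conditioned medium at about half maximal strength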
A number is an active result; n = inactive; u = inconclusive; x = not tested or not shown; ! = repeats disagree. Rows were chosen to be rich in hits. Some 3.2% of all compounds tested hit in one or more screens of this group.

SMILES | EWS-Fli block | LMP1 NFkB inh | TROY NFkB inh | TWEAK-Fn14 inh | PAX8 inh HTS | LGR2 antag
O=C(C[C@@H]1CC[C@H](NC(=O)Nc2cc(F)ccc2F)[C@H](CO)O1)NCCCN1CCOCC1 | n | x | x | x | n | n
CCC(=O)N[C@H]1CC[C@@H](CCn2cc(C3CC3)nn2)O[C@H]1CO | n | x | x | x | n | n
COc1cccc(C(=O)Oc2c(Br)cc(Br)cc2/C=N/NC(=O)c2cc(C)[nH]n2)c1 | n | n | n | 52 | n | n
CC(C)(C)OC(=O)NCCCC[C@H](NC(=O)c1nc[nH]c1C(=O)NCc1ccccc1)C(=O)OC(C)(C)C | n | n | n | n | n | x
CC(=O)N(C)C[C@@H]1Oc2cc(C#CCC(C)C)ccc2S(=O)(=O)N([C@H](C)CO)C[C@@H]1C | n | x | x | x | x | n
N#Cc1c(-c2ccccc2)nc(SCc2ccc(Cl)cc2)[nH]c1=O | n | n | 51 | n | n | n
CN(C)c1ccc(-c2nnc(-c3cccs3)o2)cc1 | n | n | n | 63 | n | n
CN1CCc2c(sc(NC(=O)c3ccc([N+](=O)[O-])o3)c2C(N)=O)C1 | 67 | n | 65 | 52 | 95 | n
O=C(Nc1nc(-c2cccs2)c(C(=O)C(F)(F)F)s1)c1ccccc1 | n | n | 60 | 56 | n | n
COc1ccc(-c2ccc3n(c2=O)C[C@@H]2[C@@H](CO)[C@H](C(=O)N(C)C)N(CC4CCOCC4)[C@H]32)cc1 | n | x | x | x | n | n
COc1ccc(N=C2C(=Nc3ccc(OC)cc3)N(c3ccc(OC)cc3)C(=S)N2C(=O)c2ccc(OC)cc2)cc1 | x | n | n | n | x | x
CC(C)C(=O)NC(c1ccco1)c1ccc2cccnc2c1O (stereo not given) | x | n | n | n | x | u
Cc1ccccc1CN(C)C1CCN(C)CC1 | n | n | n | 110 | n | n
COc1ccc(-c2cc(C(=O)N3CCCC3)no2)cc1 | n | 50.2 | 58.6 | 57.1 | n | 74.7
O=C(N/N=C/c1ccccc1)c1ccc2c(c1)OCO2 | n | n | n | 59 | n | n
CC(C)c1cc(C(=O)N2CCN(C(c3ccccc3)c3ccccc3)CC2)no1 | x | n | 60 | n | n | n
Cc1cc(C)nc(NC(=O)/C=C/c2cccs2)c1 | n | n | n | n | x | n
O=C(C[C@@H]1C=C[C@@H](NC(=O)Nc2ccc(C(F)(F)F)cc2)[C@@H](CO)O1)NCc1ccccn1 | n | x | x | x | n | n
C[C@@H]1CCCCO[C@H](CN(C)CC2CC2)[C@H](C)CN([C@@H](C)CO)C(=O)c2cc(NS(=O)(=O)c3cccs3)ccc2O1 | n | x | x | x | n | n
O=C(CNS(=O)(=O)Cc1ccccc1)NNc1ccccc1 | n | x | 55.6 | n | n | n
C[C@@H]1CN([C@H](C)CO)C(=O)c2cc(NC(=O)Nc3ccc(F)cc3)ccc2O[C@@H](C)CCCCO[C@@H]1CN(C)C(=O)C1CCCCC1 | n | x | x | x | n | n
C[C@H]1CN([C@@H](C)CO)C(=O)Cc2cc(NS(=O)(=O)c3cccs3)ccc2O[C@@H]1CN(C)Cc1ccc(C(F)(F)F)cc1 | n | x | x | x | n | n
COc1ccc(-c2cc(C(=O)Nc3cccc(O)c3)no2)cc1 | 69 | n | n | 67 | n | n
Cc1cc(Cl)ccc1OCC(=O)NNC(=O)C1CCN(c2ncnc3sc(C)c(C)c23)CC1 | n | n | 72 | 82 | n | n
CN(C)C(=O)c1ccc(-c2ccc([C@H]3[C@H](CO)N4C(=O)CN(C(=O)CC5CC5)C[C@@H]34)cc2)cc1 | n | x | x | x | n | n
Nc1ncnc2c(C3OC(CO)C(O)C3O)c[nH]c12 (stereo not given) | n | 92 | 71 | 101 | 118 | 101
CCNC(=O)[C@@H]1[C@@H](CO)[C@@H]2Cn3c(ccc(-c4ccc(F)cc4)c3=O)[C@H]1N2C(=O)C1CC1 | n | x | x | x | n | n
C/C(=N\NS(=O)(=O)c1ccc([N+](=O)[O-])cc1)c1cccs1 | n | 58 | n | n | n | n
